The values that follow come from PubChem BioAssay (NCATS).

Results filed as inconclusive are left out. Calls of active or inactive are those of the source. Calls follow the shape of the dose curve; as a rule, active = well fitted inhibition curve with a large enough effect; inconclusive = small, poorly fitted or top-dose-only effect; inactive = flat fitted curve, though single readings scatter.

For this test, the target named is Tyrosine-protein phosphatase non-receptor type substrate 1 (Homo sapiens) + Leukocyte surface antigen CD47 (Homo sapiens) (UniProt P78324+Q08722). The test is described as follows: CD47-SIRPalpha protein protein interaction - Alpha assay qHTS validation (AID 1347059).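 Also: bead proximity luminescence from CD47 binding SIRPalpha after compound preincubation with SIRPalpha.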 The note with it: AlphaScreen CD47-His/biotin-SIRPalpha binding, LOPAC; series mostly up to 38.3 µM. The source says: SIRPalpha is a myeloid cell expressed immunomodulatory receptor that binds the tumor expressed immune checkpoint CD47. Therapeutic disruption of this interaction leads to immune-mediated tumor rejection. This assay was used to quantitate CD47-SIRPalpha binding biochemically and evaluate chemical libraries for novel CD47-SIRPalpha inhibitors. To recapitulate the biological interaction of CD47 and SIRPalpha, we designed expression constructs to produce their recombinant, soluble, extracellular interaction domains. CD47 was produced with an N-terminal 6His tag. SIRPalpha was produced with an N-terminal Avi-Tag for site-specific biotin incorporation. The CD47-SIRPalpha interaction was measured by AlphaScreen using affinity tag linked reagents (Ni-NTA acceptor bead and streptavidin donor bead). SIRPalpha without biotin incorporation was used as a positive control inhibitor.
Tyrosine-protein phosphatase non-receptor type substrate 1 (Homo sapiens) + Leukocyte surface antigen CD47 (Homo sapiens), sequence (P78324 whole entry, looked up): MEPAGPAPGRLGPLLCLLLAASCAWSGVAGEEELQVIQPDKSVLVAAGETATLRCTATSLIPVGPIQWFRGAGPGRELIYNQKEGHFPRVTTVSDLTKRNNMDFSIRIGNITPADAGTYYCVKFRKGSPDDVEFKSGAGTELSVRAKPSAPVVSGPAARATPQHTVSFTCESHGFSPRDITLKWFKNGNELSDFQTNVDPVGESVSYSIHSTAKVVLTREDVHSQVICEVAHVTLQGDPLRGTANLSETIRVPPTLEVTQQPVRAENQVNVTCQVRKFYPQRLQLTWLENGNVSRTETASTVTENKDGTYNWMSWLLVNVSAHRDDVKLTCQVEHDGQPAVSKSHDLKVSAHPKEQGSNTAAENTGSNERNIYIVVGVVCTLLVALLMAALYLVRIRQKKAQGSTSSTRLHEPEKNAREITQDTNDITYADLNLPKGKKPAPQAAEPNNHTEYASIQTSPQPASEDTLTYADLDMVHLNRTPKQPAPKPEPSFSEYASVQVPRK
Tyrosine-protein phosphatase non-receptor type substrate 1 (Homo sapiens) + Leukocyte surface antigen CD47 (Homo sapiens), sequence (Q08722 whole entry, looked up): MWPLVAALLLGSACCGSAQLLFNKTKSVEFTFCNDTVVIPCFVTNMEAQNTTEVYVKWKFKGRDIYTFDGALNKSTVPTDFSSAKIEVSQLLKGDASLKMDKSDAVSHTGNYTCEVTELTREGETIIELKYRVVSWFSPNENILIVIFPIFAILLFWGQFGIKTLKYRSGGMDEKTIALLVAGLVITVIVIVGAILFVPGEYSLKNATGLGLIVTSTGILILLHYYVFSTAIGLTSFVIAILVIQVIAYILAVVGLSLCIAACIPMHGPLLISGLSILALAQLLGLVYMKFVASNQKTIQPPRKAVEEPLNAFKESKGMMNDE
PROTOCOL TABLE (as described by Miller, T. et al. 2019)
SEQUENCE No. (e.g., 1, 2, 3, etc.); […] (e.g., Cells, Incubation, Reagent, etc.); VALUE and DESCRIPTION.
1a. Reagent. 2 uL SIRPalpha-biotin (25 nM) added to respective wells in Assay buffer; white/solid bottom high base, med bind 1536-well plates (Greiner 789075)
1b. Reagent. 2 uL Assay buffer negative control for background fluorescence
2. Reagent. 23 nL library compounds (7-pt, 1:4 intraplate titration series) or DMSO control transferred by Pin Tool
3. Centrifuge. Centrifuge plate for 30 s at 1000 RPM
4. Incubation.#Incubate reagents at room temperature for 30 min, protected from light
5. Reagent. 2 uL CD47-His (12.5 nM) in Assay buffer
6. Centrifuge. Centrifuge plate for 30 s at 1000 RPM
7. Incubation.#Incubate reagents at room temperature for 30 min, protected from light
8. Reagent. 1 uL Ni-NTA beads (10 ug/mL) added to respective wells
9. Reagent. 1 uL SAV beads (10 ug/mL) added to respective wells
10. Centrifuge. Centrifuge plate for 30 s at 1000 RPM
11. Incubation. Incubate reagents at room temperature for 30 min, protected from light
12. Detector. Measure AlphaScree n on EnVision (1536A1 aperture)
Where possible, perform Donor bead dilution and addition away from direct sunlight or with bright overhead lights turned off (<100 lux, similar to hallway lighting). Lighting should still be bright enough to allow accurate pipetting.
1. Assay buffer composition.#Phosphate buffered saline (PBS; 10 mM Phosphate, 137 mM NaCl, and 2.7 mM KCl; pH 7.4), 0.05% IGEPAL CA-630
2. 23nL of […] library compounds (7 plates) or DMSO vehicle control transferred to 9 Greiner white/solid bottom high base, TC plates in 7 interplate 1:5 titrations (see Yasgar, A. et al. 2008) with Pintool. Two of the 9 plates are DMSO-only in compound field at beginning and end of compound library-treated plates.
12. Aperture = 1536 plate HTS AlphaScreen; plate-detector distance = 0; Total measurement time = 240; Ex. time = 80 ms (33%); Afterglow CT1 corr. factor = 0; Glow CT2 corr. factor = 0; Bleach CT3 corr. factor = 0; Ref. signal= 417733; Ref. AD gain = 2
For orientation: In qHTS, concentration-response curves come from the screen itself.
For the molecule `CCN1CCCC1CNC(=O)c1cc(S(N)(=O)=O)ccc1OC` (configuration not stated), the outcome was inactive.

On to `N[C@@H](Cc1ccc(O)c(O)c1)C(=O)O`, for which the result was inactive.

Turning to `Cc1ccc(S(=O)(=O)N[C@@H](Cc2ccccc2)C(=O)CCl)cc1`, the result was inactive.

As for `CCN(CC)CCn1c(=O)c(Cc2ccc(OC)cc2)nc2ccccc21`, the outcome was inactive.

`CC(C)NCC(O)c1ccc(NS(C)(=O)=O)cc1` (configuration not stated): the result was inactive.

For the molecule `CC1CC2C3CCC4=CC(=O)C=C[C@]4(C)[C@@]3(F)[C@@H](O)C[C@]2(C)[C@@]1(O)C(=O)CO` (some centres not stated), the outcome was inactive.

Take `COc1cc2ncnc(Nc3cccc(Cl)c3)c2cc1OC`: the outcome was inactive.

Take `OCc1ccc(-c2nn(Cc3ccccc3)c3ccccc23)o1`: the outcome was inactive.

In the case of `NC(=O)c1cccc(N)c1`, the outcome was inactive.

With `CCCCS(=N)(=O)CCC(N)C(=O)O` (configuration not stated), the result was inactive.

As for `CNS(=O)(=O)CCc1ccc2[nH]cc(C3CCN(C)CC3)c2c1`, the outcome was inactive.

Take `CC1=C(C(=O)O)N2C(=O)[C@@H](NC(=O)C(N)c3ccccc3)[C@H]2SC1` (some centres not stated): the result was inactive.

In the case of `NC(=O)c1ccc2[nH]ccc2c1`, the outcome was inactive.

Turning to `COc1cc2nc(N3CCCN(C)CC3)nc(NC3CCN(Cc4ccccc4)CC3)c2cc1OC`, the result was inactive.

For `CC(=O)[C@H]1CC[C@H]2[C@@H]3CCC4=CC(=O)CC[C@]4(C)[C@H]3CC[C@]12C`, the outcome was inactive.

Consider `O=C(O)C1CCCN(CCC=C(c2ccccc2)c2ccccc2)C1` (configuration not stated), for which the outcome was inactive.

On to `Nc1nc(N)c2nc(CNc3ccc(C(=O)NC(CCC(=O)O)C(=O)O)cc3)cnc2n1` (configuration not stated), for which the result was inactive.
